# The supplement of paper PMC6555819
# Test system: RARb homodimer (NR concentration 270 nM)
# Assay: PBM binding z-score (relative to random genomic background probes); higher = stronger binding; sequences stand for … in GC…GCGATTGACAGCGTAGAATGAAGG
# Procedure, shortened: (§1)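 Scanned fluorescence from custom Agilent 4×180K protein-binding microarrays was regression-normalized. Binding z-scores use random background probes as reference. Ligand-free nuclear receptor dimers were incubated on the arrays for 1 h and detected with antibodies against each partner (one per run).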
row,Sequence,PBM binding z-score
1,CCTTACGGGTCACGAAGTTATAGCACGACGAGCG,3.14
2,TCTTGTAGATCAAGTAGGTTAAGAAAGCCTGAGT,0.305
3,CGTCCAAGGTCAAAGGTCCGTGAAGAGATGACGG,3.99
4,CCTTACGGGTCACTGACAGGTTAAAGCATTTGGA,3.06
5,ACTAGCAGGCCAAGGGTCACTCGAGATTAGTCCG,3.75
6,ATATGGAGGTTACATCCGGGTCATTCAGGCTATG,3.23
7,GATACAGGGTCAAGTCCAGAGTACGCGTATTGAT,3.68
8,ATATGTAGGTTATCGGGTCATTCAGTTTGCGCAT,3.05
9,ACTATTAGTTGACTTAGGGGAACCGATACGACGC,0.325
10,TCTTGTAGATCAGCTGGTTAAGAAAGCTGGCCAA,-0.771
11,CTCGAAAGGTCGGTTGAGGTGAGTATGCGGATAA,2.57
12,CCTATTAGTTGACCATGAGGGCAACCGAAGCTCG,2.22
13,AGAATGAGGTTACCAATGATCAGGGAAACGCTTG,0.796
14,CTCGAAAGGTCGGCTGAGGTGAGTATACGGATAA,2.61
15,CGTCCAAGGTCAGAGAGGTCAGTGCATGCCGAGT,5.13
16,TCTAGTTGGTCACTGAGGTCACACACGACGGGTA,4.59
17,ATCTCTAGGTAACCAAGTTCACTGAATGCCGAAC,2.26
18,TAGCCTATGTCATTCAGGGGCCAGTATAGAAAGC,0.708
19,ACTAGCAGGCCAAGTTTGGGTCTCTCAAACAAAG,0.00651
20,GTACCAAGGTGAATAGGTCGCTGATGAGTAGGCG,1.69

row,Sequence,PBM binding z-score
1,TCTGCTAGGGCAACGATGGTCAGCTAATCTGCTA,0.762
2,CGTCCAAGGTGATAGGAGGTCAGTGAAGACAGAT,3.59
3,GCTAGTTGGTCAGGAAAAGGTCACACACCGGTCG,5.07
4,ATAATGAGGTTATTAAGATCAGGGAATTGCGGTC,0.912
5,AGAACGGGGGCACGCTGAGTTGATAGCAGAGTAG,1.94
6,GCTAGCAGGCCATTTGCGTCACTCAATGACGGGC,-0.848
7,TAGCCTAGGTCAGATCGGGCCAGCATACGCTATA,2.06
8,CCGACTGGGGCGAAGGTTACCATACTCAGTACGA,0.751
9,AGTCAAAGTTCATCTAGGTAACGTCAGATATGCT,3.92
10,CGTCCAAGGTCAGCAGTTCAGTGAAAGCGACGTG,4.62
11,AGAGCGAGGGCAATGAGTTGATAGCACGGGTGGC,0.903
12,TCTTGTAGATCAGCAGCTTAAGAAAGCTGGCCAA,-0.684
13,AATACAGGGGCACTAGGCCAGAGTAGGTACGAAT,0.82
14,CCTAACGGGTCACTGACAGGTTATAGCATTTGGA,2.94
15,ATATGTAGGTTAGCTGGGGTGATTCAGACTAGGC,1.08
16,TCTTTTAGTTGAAGGGCAACCGACGAGTCCGTTT,1.24
17,TCATATAGGTAAATGCTAGGTGCAAGTCCGATCT,-0.219
18,ACTCGGAGGACAAAGGTCAGAGCGACGCCAGTGA,4.63
19,CGGCCAAGGTCAATGCTAGGTCAGTGAAAGCATT,4.9

# Test system: RARg:RXRa (NR concentration 270 nM, RXRa partner concentration 90 nM)
# Assay: as above
# Procedure, shortened: as §1
row,Sequence,PBM binding z-score
1,CCTTACGGGTCACGAAGTTATAGCACGACGAGCG,5.21
2,TCTTGTAGATCAAGTAGGTTAAGAAAGCCTGAGT,0.0366
3,CGTCCAAGGTCAAAGGTCCGTGAAGAGATGACGG,6.31
4,CCTTACGGGTCACTGACAGGTTAAAGCATTTGGA,6.25
5,ACTAGCAGGCCAAGGGTCACTCGAGATTAGTCCG,3.93
6,ATATGGAGGTTACATCCGGGTCATTCAGGCTATG,4.87
7,GATACAGGGTCAAGTCCAGAGTACGCGTATTGAT,5.8
8,ATATGTAGGTTATCGGGTCATTCAGTTTGCGCAT,3.09
9,ACTATTAGTTGACTTAGGGGAACCGATACGACGC,0.568
10,TCTTGTAGATCAGCTGGTTAAGAAAGCTGGCCAA,-0.465
11,CTCGAAAGGTCGGTTGAGGTGAGTATGCGGATAA,2.73
12,CCTATTAGTTGACCATGAGGGCAACCGAAGCTCG,1.32
13,AGAATGAGGTTACCAATGATCAGGGAAACGCTTG,2.23
14,CTCGAAAGGTCGGCTGAGGTGAGTATACGGATAA,3.82
15,CGTCCAAGGTCAGAGAGGTCAGTGCATGCCGAGT,6.03
16,TCTAGTTGGTCACTGAGGTCACACACGACGGGTA,4.76
17,ATCTCTAGGTAACCAAGTTCACTGAATGCCGAAC,1.55
18,TAGCCTATGTCATTCAGGGGCCAGTATAGAAAGC,1.65
19,ACTAGCAGGCCAAGTTTGGGTCTCTCAAACAAAG,-0.231
20,GTACCAAGGTGAATAGGTCGCTGATGAGTAGGCG,2.65

row,Sequence,PBM binding z-score
1,TCTGCTAGGGCAACGATGGTCAGCTAATCTGCTA,0.579
2,CGTCCAAGGTGATAGGAGGTCAGTGAAGACAGAT,2.56
3,GCTAGTTGGTCAGGAAAAGGTCACACACCGGTCG,5.34
4,ATAATGAGGTTATTAAGATCAGGGAATTGCGGTC,1.39
5,AGAACGGGGGCACGCTGAGTTGATAGCAGAGTAG,3.62
6,GCTAGCAGGCCATTTGCGTCACTCAATGACGGGC,-0.404
7,TAGCCTAGGTCAGATCGGGCCAGCATACGCTATA,2.68
8,CCGACTGGGGCGAAGGTTACCATACTCAGTACGA,0.697
9,AGTCAAAGTTCATCTAGGTAACGTCAGATATGCT,5.76
10,CGTCCAAGGTCAGCAGTTCAGTGAAAGCGACGTG,5.66
11,AGAGCGAGGGCAATGAGTTGATAGCACGGGTGGC,1.19
12,TCTTGTAGATCAGCAGCTTAAGAAAGCTGGCCAA,-0.435
13,AATACAGGGGCACTAGGCCAGAGTAGGTACGAAT,0.814
14,CCTAACGGGTCACTGACAGGTTATAGCATTTGGA,5.4
15,ATATGTAGGTTAGCTGGGGTGATTCAGACTAGGC,0.84
16,TCTTTTAGTTGAAGGGCAACCGACGAGTCCGTTT,0.599
17,TCATATAGGTAAATGCTAGGTGCAAGTCCGATCT,0.325
18,ACTCGGAGGACAAAGGTCAGAGCGACGCCAGTGA,6.19
19,CGGCCAAGGTCAATGCTAGGTCAGTGAAAGCATT,7.57
